Screening data from PubChem BioAssay.
LAP4-GFP MLPCN = modulators of LAP4-GFP expression in yeast, primary screen, S. cerevisiae, multiplex flow cytometry, MLPCN library; 3 h; median GFP as percent of DMSO wells; actives 0.34% (n = 320,000); GFP response vs DMSO, % at 10 µM;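 active = GFP response vs DMSO above a set limit, about the screen mean plus 3 SD, cut at about 150% in these data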
AGP1 TOR yeast = modulators of AGP1-GFP expression in yeast TOR pathway, primary screen, cell-based, multiplex flow cytometry, S. cerevisiae, MLPCN library; 3 h; GFP as percent of DMSO wells; GFP response vs DMSO, % at 10 µM; actives 0.02% (n = 320,000);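 active = GFP response relative to DMSO above a set limit, near screen average plus 3 SD, cut at about 150% in these data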;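 also: median GFP channel fluorescence of the gated AGP1 strain per well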
RPL19A-GFP yeast = RPL19A-GFP expression modulators in yeast, primary screen, cell-based, S. cerevisiae, multiplex flow cytometry, MLPCN | S. cerevisiae RPL19A-GFP strain, 3 h; stronger effect = lower value | percent response vs DMSO, % at 10 µM | actives 0.3% (n = 330,000);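 active = percent response vs DMSO below 50%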;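 also: median channel GFP fluorescence of the barcoded RPL19A-GFP strain; ratio of sample median GFP to plate DMSO average so 100% = DMSO; lower means less RPL19A-GFP as with rapamycin TOR inhibition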
MEP2-GFP yeast = modulators of MEP2-GFP levels in yeast, primary screen, S. cerevisiae, multiplex flow cytometry, MLPCN library; S. cerevisiae MEP2-GFP strain, 3 h; 100% = DMSO control level; actives 0.51% (n = 330,000); GFP response vs DMSO, % at 10 µM;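 active = GFP response versus DMSO above a set limit, roughly screen mean plus 3 SD, cut at about 180% in these data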;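 also: median GFP fluorescence of the barcode-gated MEP2-GFP cells per well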
CIT2 TOR yeast = modulators of CIT2-GFP expression in yeast, primary screen, S. cerevisiae, GFP fusion, multiplex flow cytometry, MLPCN library; S. cerevisiae CIT2-GFP strain, 3 h; 100 means same as DMSO wells; GFP response vs DMSO, % at 10 µM; actives 0.065% (n = 320,000); AID 2029, 2009;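 active = GFP response relative to DMSO above a set limit, near the screen mean plus 3 SD, cut at about 150% in these data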;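 also: ratio of well median GFP fluorescence to mean of DMSO wells on the plate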
Pemphigus Ab inh = inhibitors of pemphigus antibody binding to DSG3, primary screen, biochemical, bead-based, flow cytometry, scFv-GFP; DSG3-coupled beads, scFv-anti-DSG3-GFP binding; stronger effect = lower value; binding (percent of control), % at 10 µM; actives 0.48% (n = 310,000); AID 588358, 2011;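 active = binding more than 3 SD below its plate's average and above zero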;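 also: hits lower antibody fragment binding to DSG3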
Target sequence (P32926 whole entry, looked up, the tested form may be a part): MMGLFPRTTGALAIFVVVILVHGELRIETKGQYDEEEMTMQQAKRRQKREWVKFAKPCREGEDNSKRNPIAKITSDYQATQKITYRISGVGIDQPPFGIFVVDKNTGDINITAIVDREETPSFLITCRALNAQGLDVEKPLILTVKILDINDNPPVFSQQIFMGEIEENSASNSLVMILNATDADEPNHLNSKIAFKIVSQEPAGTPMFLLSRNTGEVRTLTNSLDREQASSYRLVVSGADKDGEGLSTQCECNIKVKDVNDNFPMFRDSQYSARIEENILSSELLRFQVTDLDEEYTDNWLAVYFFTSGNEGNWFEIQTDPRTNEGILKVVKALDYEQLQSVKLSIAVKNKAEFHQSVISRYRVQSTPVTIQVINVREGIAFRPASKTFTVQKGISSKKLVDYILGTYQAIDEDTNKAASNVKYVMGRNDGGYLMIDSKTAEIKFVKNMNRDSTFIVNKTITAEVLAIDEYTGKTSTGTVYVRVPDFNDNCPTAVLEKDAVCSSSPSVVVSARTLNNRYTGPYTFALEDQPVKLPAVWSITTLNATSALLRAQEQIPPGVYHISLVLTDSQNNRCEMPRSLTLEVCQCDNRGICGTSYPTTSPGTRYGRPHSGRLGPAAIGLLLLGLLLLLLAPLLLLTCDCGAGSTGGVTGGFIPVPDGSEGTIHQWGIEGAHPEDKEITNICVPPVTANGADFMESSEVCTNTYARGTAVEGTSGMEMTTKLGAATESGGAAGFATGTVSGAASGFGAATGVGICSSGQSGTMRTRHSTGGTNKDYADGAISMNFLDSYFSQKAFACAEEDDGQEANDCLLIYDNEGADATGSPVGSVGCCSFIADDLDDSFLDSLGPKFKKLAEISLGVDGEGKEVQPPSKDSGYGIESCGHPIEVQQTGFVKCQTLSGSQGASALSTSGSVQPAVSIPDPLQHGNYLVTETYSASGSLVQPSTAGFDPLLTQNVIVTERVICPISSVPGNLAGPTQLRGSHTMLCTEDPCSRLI
LAP4 cherry2 = LAP4-GFP expression modulators in yeast, confirmation, cell-based, second cherry pick, flow cytometry. shares compounds with LAP4-GFP MLPCN. S. cerevisiae LAP4-GFP strain, 3 h. GFP response vs DMSO, % at 10 µM. actives 20% (n = 590). AID 2621, 2010;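 active = GFP signal as percent of the solvent control above about 150%, meaning raised reporter expression, limit read from the data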;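 also: ratio of well median GFP fluorescence to plate DMSO mean so 100% = DMSO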
MEP2 cherry2 = modulators of MEP2-GFP levels in yeast, confirmation, S. cerevisiae, flow cytometry GFP, second cherry picks; shares compounds with LAP4-GFP MLPCN; S. cerevisiae MEP2-GFP strain, 3 h; actives 10% (n = 590); GFP response vs DMSO, % at 10 µM;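 active = GFP signal above 150% of the solvent control wells, that is a rise of more than half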;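 also: median channel GFP fluorescence of all gated yeast cells per well; ratio of median GFP to plate DMSO average so 100% = DMSO level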
RPL19A GFP CP2 = RPL19A-GFP modulators in TOR pathway yeast, confirmation, cell-based, S. cerevisiae, flow cytometry, second cherry pick | shares compounds with LAP4-GFP MLPCN | S. cerevisiae RPL19A-GFP strain, 3 h; stronger effect = lower value; 100% means same as DMSO wells | GFP response vs DMSO, % at 10 µM | actives 3% (n = 590) | AID 2623, 2010;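 active = under 65% GFP response relative to DMSO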;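 also: median GFP channel fluorescence per well over the all cells gate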
CIT2 GFP CP2 = modulators of CIT2-GFP expression in yeast, confirmation, flow cytometry, second cherry pick, single plex; shares compounds with LAP4-GFP MLPCN; S. cerevisiae CIT2-GFP strain, 3 h; DMSO control wells read 100%; GFP response vs DMSO, % at 10 µM; actives 8% (n = 590);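 active = GFP response vs DMSO above about 150%, limit read from the data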;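 also: median green fluorescence per well over all gated yeast cells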
AGP1-GFP pick2 = AGP1-GFP expression modulators, hit retest, confirmation, cell-based, flow cytometry, S. cerevisiae, cherry pick set 2. percent response vs DMSO, % at 10 µM. 590 tested, under 10 active. S. cerevisiae AGP1-GFP strain, 3 h. AID 2643, 2010. shares compounds with LAP4-GFP MLPCN;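 active = over 150 percent of DMSO response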;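 also: median GFP channel fluorescence over all cells without mother daughter split; sample median GFP divided by mean DMSO control so 100% equals DMSO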
Yeast autofluor = compound autofluorescence in yeast s288c, dose response, artefact control for yeast TOR pathway GFP screen, s288c strain | S. cerevisiae s288c, 520 nm autofluorescence, flow cytometry, 3 h; stronger effect = higher value; zero means same as solvent-only cells | shares compounds with LAP4-GFP MLPCN | fluorescence change (kMESF span) at 33 µM | 610 tested, under 10 active | AID 2757, 2010;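 active = fluorescence span over the dose series, or activity score, above about 33, limit read from the data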
An asterisk follows results filed as active; ? = inconclusive; / = no result given. The list is not random: actives were taken first. Their share in the collection is about 1.2%.

SMILES | LAP4-GFP MLPCN | AGP1 TOR yeast | RPL19A-GFP yeast | MEP2-GFP yeast | CIT2 TOR yeast | Pemphigus Ab inh | LAP4 cherry2 | MEP2 cherry2 | RPL19A GFP CP2 | CIT2 GFP CP2 | AGP1-GFP pick2 | Yeast autofluor
CC(OC(=O)[C@@H](NS(=O)(=O)c1ccccc1)C(C)C)C(=O)c1c(N)n(C)c(=O)n(C)c1=O (some centres not stated) | / | / | / | / | / | 111.9 | / | / | / | / | / | /
C#CCOCCOCCOCCNc1nc(N2CCN(C(=O)CCCCCCCCCCNC(=O)[C@H](CCCCN)n3cc(C)nn3)CC2)nc(N2CCN(C(=O)CCCCCCCCCCNC(=O)[C@H](CCCN=C(N)N)n3cc(C[C@@H](C)CC)nn3)CC2)n1 | 191.5* | 90.0 | 81.2 | 99.2 | 75.7 | / | 102.2 | 169.4* | 85.4 | 94.6 | 109.1 | 0
COc1ccc(-c2nc(-c3cccs3)c(-c3cccs3)[nH]2)cc1O | 164.4* | 51.0 | 67.5 | 101.3 | 104.4 | 97.7 | 106.2 | 101.3 | 98.0 | 97.3 | 96.9 | /
O=C(O)CN1C(=O)C2C3C=CC(C3)C2C1=O (configuration not stated) | 101.0 | 94.9 | 100.6 | 100.3 | 100.6 | 101.0 | / | / | / | / | / | /
C#CCOCCOCCOCCNc1nc(N2CCN(C(=O)CCCCCCCCCCNC(=O)[C@@H](CCC(=O)O)n3cc(CCCCCN)nn3)CC2)nc(N2CCN(C(=O)CCCCCCCCCCNC(=O)[C@H](CO)n3cc(CCCCCN)nn3)CC2)n1 | 138.4 | 87.5 | 93.0 | 95.5 | 88.5 | 105.5 | / | / | / | / | / | /
O=C(NC1CC1)c1ccc(CSCc2ccc(Cl)cc2)o1 | / | / | / | / | / | 95.8 | / | / | / | / | / | /
Cn1c2ccc(F)cc2c2nnc(SCCN3CCCCC3)nc21 | / | / | / | / | / | 96.8 | / | / | / | / | / | /
C#CCOCCOCCOCCNc1nc(N2CCN(C(=O)CCCCCCCCCCNC(=O)[C@@H](CCSC)n3cc(CCO)nn3)CC2)nc(N2CCN(C(=O)CCCCCCCCCCNC(=O)[C@H](CCCN=C(N)N)n3cc(C[C@@H](C)CC)nn3)CC2)n1 | 152.2* | 82.2 | 82.7 | 93.0 | 84.8 | 133.2 | 119.2 | 139.7 | 96.3 | 116.8 | 108.4 | /
O=C1CCCC(=O)N1c1ccc(O)cc1 | 97.2 | 102.3 | 103.4 | 97.3 | 100.5 | 99.2 | / | / | / | / | / | /
Cc1cc(N2CCN(S(=O)(=O)c3ccc(Br)cc3)CC2)n2ncnc2n1 | 85.0 | 28.2 | 50.2 | 142.0 | 84.2 | 110.0 | 103.2 | 108.3 | 98.0 | 102.9 | 96.2 | /
Cc1ccc(S(=O)(=O)N2C[C@@H]3[C@H]4CC[C@H](C4)[C@@H]3[C@@H](C)[C@H]2c2ccco2)cc1 | / | / | / | / | / | 96.5 | / | / | / | / | / | /
Cc1ccc(NC(=O)N2CCC(NC(=O)c3cccc(F)c3)CC2)cc1 | 90.6 | 103.8 | 103.2 | 102.9 | 102.9 | ? | / | / | / | / | / | /
O=C1C=CC(=O)N1c1ccc(OC(F)F)cc1 | 152.4* | 77.1 | 87.0 | 86.6 | 71.8 | 61.7* | 205.8* | 131.4 | 86.8 | 117.6 | 88.2 | 1.7
CCc1ccc(CC2(O)CC(C)N(C)CC2C)cc1 (configuration not stated) | 104.2 | 102.1 | 102.5 | 101.6 | 99.8 | 106.8 | / | / | / | / | / | /
